Data reported in publication PMC5540273 (PLoS ONE, 2017).

Tests used:
Conditions in all cases: concentration: 1 μM, replicates: in singlicate; n = 1
PDGFRB = test system: PDGFRB
PDPK1 = test system: PDPK1
PFTAIRE2 = test system: PFTAIRE2
PFTK1 = test system: T1, PFTK1
T1 construct: gene CDK14

PHKG1 = test system: PHKG1
PHKG2 = test system: PHKG2
PIK3C2B = test system: PIK3C2B
PIK3C2G = test system: PIK3C2G
PIK3CA = test system: PIK3CA
PIK3CB = test system: PIK3CB
PIK3CD = test system: PIK3CD
PIK3CG = test system: PIK3CG
PIK4CB = test system: T2, PIK4CB
T2 construct: gene PI4KB

PIKFYVE = test system: PIKFYVE
PIM1 = test system: PIM1
PIM2 = test system: PIM2
PIM3 = test system: PIM3
PIP5K1A = test system: PIP5K1A
PIP5K1C = test system: PIP5K1C
PIP5K2B = test system: PIP5K2B
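Note: KINOMEscan kinase panel screen.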

| Compound | %Inh (PDGFRB) [%] | %Inh (PDPK1) [%] | %Inh (PFTAIRE2) [%] | %Inh (PFTK1) [%] | %Inh (PHKG1) [%] | %Inh (PHKG2) [%] | %Inh (PIK3C2B) [%] | %Inh (PIK3C2G) [%] | %Inh (PIK3CA) [%] | %Inh (PIK3CB) [%] | %Inh (PIK3CD) [%] | %Inh (PIK3CG) [%] | %Inh (PIK4CB) [%] | %Inh (PIKFYVE) [%] | %Inh (PIM1) [%] | %Inh (PIM2) [%] | %Inh (PIM3) [%] | %Inh (PIP5K1A) [%] | %Inh (PIP5K1C) [%] | %Inh (PIP5K2B) [%] |
| --- | --- | --- | --- | --- | --- | --- | --- | --- | --- | --- | --- | --- | --- | --- | --- | --- | --- | --- | --- | --- |
| Nc1nccc2scc(-c3ccc4c(c3)CCN4C(=O)Cc3cc(F)ccc3F)c12 [GSK2587663] | 35 | 0 | 15 | 15 | 4 | 0 | 0 | 0 | 0 | 0 | 0 | 0 | 0 | 0 | 0 | 0 | 0 | 0 | 49 | 13 |
| Nc1n[nH]c2nnc(-c3ccccc3)cc12 [SB-517389] | 5 | 0 | 17 | 24 | 0 | 1 | 0 | 0 | 0 | 0 | 0 | 0 | 8 | 0 | 8 | 0 | 0 | 0 | 0 | 18 |
| Clc1ccc(-c2cc(-c3c[nH]nc3-c3ccccn3)ccn2)cc1 [GW681251] | 62 | 0 | 1 | 0 | 0 | 0 | 0 | 0 | 0 | 0 | 0 | 0 | 4 | 0 | 0 | 30 | 0 | 16 | 79 | 22 |
| CNc1nccc(-c2c(-c3ccc(F)cc3)ncn2C2CCN(C)CC2)n1 [SB-222903] | 17 | 0 | 0 | 0 | 0 | 0 | 0 | 0 | 0 | 0 | 0 | 0 | 0 | 9 | 1 | 0 | 0 | 36 | 0 | 0 |
| Fc1cccc(COc2ccc(Nc3ncnc4sc(-c5ccc[nH]5)cc34)cc2Cl)c1 [GW707818] | 19 | 5 | 22 | 23 | 0 | 12 | 0 | 7 | 0 | 1 | 0 | 0 | 0 | 0 | 20 | 0 | 14 | 29 | 46 | 0 |
| COc1ccc(NC(=O)Nc2ccc(C)c(-c3ccc(C(=O)Nc4ccncc4)cc3)c2)cc1 [GSK1398475] | 100 | 0 | 20 | 24 | 0 | 0 | 0 | 0 | 0 | 0 | 0 | 0 | 0 | 0 | 0 | 0 | 3 | 0 | 17 | 0 |
| N#Cc1ccc(Oc2ccc(Nc3ncnc4cc[nH]c34)cc2Cl)cc1 | 31 | 1 | 11 | 17 | 5 | 18 | 0 | 28 | 5 | 11 | 36 | 0 | 0 | 7 | 20 | 6 | 29 | 0 | 0 | 11 |
| Fc1ccc(Nc2nccc(-c3c(-c4ccc(Cl)cc4)nn4ncccc34)n2)cc1F [GW829058] | 44 | 12 | 4 | 10 | 7 | 0 | 6 | 29 | 25 | 50 | 54 | 18 | 32 | 20 | 31 | 11 | 24 | 13 | 54 | 14 |
| Cl.Fc1ccccc1COc1ccc(Nc2ncnc3ccc(-c4nnc(C(F)(F)F)o4)cc23)cc1Cl [GW424170] | 20 | 0 | 6 | 0 | 0 | 7 | 0 | 0 | 0 | 0 | 0 | 0 | 0 | 0 | 0 | 0 | 0 | 66 | 36 | 7 |
| CSc1nn2c(=O)cc(N3CCOCC3)nc2n1Cc1cccc(Cl)c1Cl [GSK2347225] | 24 | 0 | 45 | 20 | 0 | 0 | 80 | 33 | 15 | 100 | 85 | 56 | 0 | 37 | 8 | 0 | 0 | 0 | 27 | 4 |
| CCCc1ccc(S(=O)(=O)NC2CCN(c3ccnc(Nc4ccc(OC)cc4)n3)C2)cc1 (stereo not drawn) [GSK1379737] | 51 | 0 | 5 | 0 | 0 | 0 | 0 | 0 | 0 | 0 | 0 | 0 | 0 | 0 | 0 | 0 | 0 | 52 | 56 | 22 |
| O=C(NCCCN1CCCC1=O)c1cnc(NCc2cc(Cl)ccc2Cl)nc1NC1CCNCC1 | 0 | 7 | 0 | 7 | 0 | 1 | 0 | 0 | 0 | 0 | 0 | 7 | 0 | 30 | 0 | 0 | 4 | 0 | 12 | 0 |
| FC(F)(F)c1cc(Nc2nccc(-c3c(-c4ccc(Cl)cc4)nn4ncccc34)n2)ccc1Cl [GW829351] | 3 | 0 | 0 | 0 | 0 | 0 | 0 | 0 | 0 | 0 | 0 | 0 | 0 | 16 | 0 | 0 | 0 | 10 | 0 | 0 |
| Cl.Cl.c1ccc(-c2cc3ccncc3cc2OC2CCNCC2)cc1 [GSK1122999] | 42 | 0 | 34 | 12 | 2 | 0 | 7 | 0 | 4 | 26 | 30 | 3 | 0 | 0 | 25 | 0 | 39 | 0 | 25 | 10 |
| O=C(Nc1n[nH]c2nc(-c3ccco3)c(Br)cc12)c1ccc(CN2CCCC2)cc1.O=C(O)[C@H](O)[C@@H](O)C(=O)O [SB-742352] | 99.7 | 0 | 5 | 0 | 0 | 0 | 0 | 0 | 0 | 0 | 0 | 5 | 40 | 0 | 0 | 0 | 0 | 0 | 0 | 0 |
| Cc1cc(N2CCC(NS(=O)(=O)c3ccc(F)cc3)CC2)nc(Nc2cccc(C#N)c2)n1.O=C(O)C(F)(F)F [GSK1653537] | 0 | 15 | 10 | 9 | 17 | 0 | 0 | 6 | 0 | 2 | 0 | 15 | 10 | 0 | 25 | 9 | 0 | 0 | 0 | 6 |
| CCc1nc(-c2cccc(C)c2)c(-c2ccnc(NC(=O)c3ccccc3)c2)s1 | 0 | 0 | 17 | 10 | 0 | 0 | 14 | 49 | 0 | 29 | 44 | 0 | 62 | 1 | 0 | 0 | 0 | 15 | 0 | 64 |
| CC(C)(C)c1ccc(-n2cnc3c(N)ncnc32)cc1 [SKF-97263] | 31 | 5 | 16 | 32 | 0 | 0 | 100 | 12 | 100 | 0 | 28 | 100 | 30 | 0 | 9 | 0 | 0 | 0 | 0 | 2 |
| Cc1ccc(C)c(NC(=O)NCCNc2ccnc(Nc3ccc(F)cc3)n2)c1 [GSK1379878] | 6 | 0 | 10 | 0 | 0 | 0 | 0 | 0 | 0 | 0 | 0 | 0 | 0 | 0 | 0 | 0 | 0 | 41 | 48 | 15 |
| COC(=O)c1c(-c2ccccc2)c2cc(Cl)ccc2c(=O)n1Cc1ccc(S(C)(=O)=O)cc1 | 78 | 16 | 0 | 11 | 4 | 0 | 10 | 24 | 10 | 21 | 34 | 25 | 46 | 0 | 1 | 16 | 2 | 16 | 0 | 49 |
| CNc1nccc(-c2c(-c3ccc(F)cc3)ncn2CCCN2CCOCC2)n1 [SB-222516] | 4 | 0 | 9 | 0 | 0 | 0 | 0 | 3 | 0 | 6 | 0 | 0 | 20 | 0 | 0 | 0 | 81 | 6 | 17 | 0 |
| COc1ccc(-c2oc3ncnc(N)c3c2-c2ccc(OC)cc2)cc1 [SB-589132] | 41 | 0 | 17 | 0 | 0 | 0 | 0 | 10 | 0 | 0 | 4 | 10 | 10 | 23 | 0 | 0 | 0 | 48 | 54 | 11 |
| Cl.Cn1ccc(-c2cccc(Nc3ccnc4cc(-c5nccs5)ccc34)c2)n1 [GW525701] | 40 | 0 | 0 | 5 | 0 | 0 | 0 | 0 | 0 | 0 | 0 | 0 | 0 | 30 | 12 | 0 | 0 | 48 | 36 | 14 |
| Fc1ccc(-c2ncn(CCCNCc3ccccc3)c2-c2ccncc2)cc1 | 24 | 6 | 0 | 0 | 0 | 16 | 1 | 31 | 3 | 0 | 3 | 4 | 24 | 2 | 10 | 23 | 28 | 0 | 0 | 12 |
| Oc1ccc2ncnc(Nc3ccc(OCc4ccccc4)cc3)c2c1 [GI262866] | 21 | 0 | 13 | 29 | 0 | 0 | 0 | 0 | 0 | 0 | 5 | 0 | 1 | 0 | 0 | 0 | 33 | 0 | 19 | 19 |
| COc1ccc(Nc2nccc(N3CCC(NC(=O)c4cccc(NC(C)=O)c4)C3)n2)cc1 (stereo not drawn) [GSK1379732] | 20 | 10 | 17 | 36 | 0 | 1 | 0 | 0 | 0 | 9 | 0 | 0 | 0 | 0 | 0 | 0 | 0 | 49 | 70 | 12 |
| FC(F)(F)c1ccc(-c2cc(-c3c[nH]nc3-c3ccccn3)ccn2)cc1 [GW599550] | 30 | 5 | 20 | 19 | 0 | 21 | 0 | 0 | 3 | 0 | 0 | 1 | 0 | 22 | 19 | 0 | 51 | 18 | 74 | 17 |
| CC(=O)Nc1n[nH]c2ncc(-c3ccccc3)cc12 [SB-548492] | 90 | 0 | 14 | 12 | 2 | 0 | 3 | 23 | 0 | 0 | 0 | 26 | 44 | 0 | 7 | 0 | 14 | 10 | 0 | 8 |
| O=C(Nc1ccccc1F)NC1CCN(c2ccnc(Nc3ccc(F)cc3)n2)C1 (stereo not drawn) [GSK1379722] | 8 | 14 | 7 | 14 | 13 | 0 | 0 | 0 | 0 | 0 | 0 | 0 | 100 | 0 | 0 | 0 | 0 | 0 | 45 | 14 |
| C[C@H]1CC[C@@H](C(=O)Nc2ccccc2)CN1c1cc(-c2ccc3c(N)n[nH]c3c2)nc(N)n1 [GSK2283293] | 11 | 25 | 15 | 11 | 0 | 0 | 0 | 0 | 0 | 0 | 0 | 0 | 0 | 0 | 13 | 0 | 0 | 0 | 19 | 24 |
